Assay outcomes from PubChem BioAssay.
Shiga toxin inh – A qHTS for Small Molecule Inhibitors of Shiga Toxin. 290,000 tested, 9.2% active. Vero cells, Shiga toxin protein synthesis inhibition reporter. AID 2315, 2010. inhibition, % at 38.7 µM; in the data active = inhibition mostly above about 28%, no sharp cut-off; inactive = mostly below about 43%
CHX counter – Cycloheximide Counterscreen for Small Molecule Inhibitors of Shiga Toxin. cell reporter, cycloheximide protein synthesis inhibition counterscreen. max response, %. 300,000 tested, 12% active. AID 2314, 2010; in the data active = max response mostly above about 13%, no sharp cut-off; inactive = mostly below about 14%; note: read at 38.3 µM for the half of the compounds with a filed dose
Tb PYK inh – qHTS of Trypanosoma Brucei Inhibitors | pyruvate kinase (Trypanosoma brucei), Q57TT1 | TbPYK enzyme, Kinase-Glo Plus ATP luminescence, 45 min | Potency, µM (doses to about 76.8 µM), usual class: inhibitors | 410,000 tested, 0.12% active; note: nearly all actives have a fitted effect of over 50% in size
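Assay buffer: 50 mM TEA pH 7.2, 100 mM KCl, 10 mM MgCl2, 0.05% BSA, 0.01% Tween-20. Pyruvate kinase from T. brucei plus substrate met compound, then ADP (130 uM final). Luminescence was read post 45 min RT.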
FBPA Giardia inh – qHTS Assay for Inhibitors of Fructose-1,6-bisphosphate Aldolase from Giardia Lamblia; purified Giardia FBPA; Potency, µM (titrated, usually from 59.6 µM), hits mostly inhibitors; 290,000 tested, 0.71% active; note: nearly all actives have a fitted effect of over 55% in size
Target sequence (A8B2U2 whole entry, looked up): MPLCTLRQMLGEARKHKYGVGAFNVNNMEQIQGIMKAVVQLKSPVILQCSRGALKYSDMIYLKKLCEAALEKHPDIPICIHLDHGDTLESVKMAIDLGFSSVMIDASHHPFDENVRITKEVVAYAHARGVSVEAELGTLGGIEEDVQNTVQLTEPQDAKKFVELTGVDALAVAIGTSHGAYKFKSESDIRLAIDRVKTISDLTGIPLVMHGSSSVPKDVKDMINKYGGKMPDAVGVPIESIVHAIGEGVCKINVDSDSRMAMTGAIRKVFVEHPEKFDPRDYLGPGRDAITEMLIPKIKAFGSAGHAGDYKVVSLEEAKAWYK
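Giardia FBPA (40 nM reagent) was preincubated 10 min at RT with compound (up to 57.5 uM final), then substrate plus GAPDH/TPI/NAD/arsenate coupling system with diaphorase/resazurin was added; resorufin fluorescence (525/598 nm) was read after 20 min.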
LmPK inh – qHTS Assay for Inhibitors of Leishmania Mexicana Pyruvate Kinase (LmPK); Q27686; 290,000 tested, 0.37% active; Potency, µM (doses to about 57.5 µM), hits mostly inhibitors; purified LmPK, Kinase-Glo ATP luminescence, 1 h
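Kinase-Glo luminescence read after 1 h RT reaction of 0.1 nM LmPK with 0.5 mM PEP and 0.1 mM ADP. Activity scaled between uninhibited and enzyme-free controls.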
Sm TGR inh – qHTS Assay for the Inhibitors of Schistosoma Mansoni Peroxiredoxins. Schistosoma mansoni thioredoxin glutathione reductase (TGR), Q962Y6. purified TGR, DTNB reduction, TNB absorbance 405 nm. Potency, µM (highest dose often 114 µM), usual class: inhibitors. 360,000 tested, 3% active. AID 485364, 2010; note: nearly all actives have a fitted effect of over 60% in size
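Kinetic colorimetric format: TGR-catalysed, NADPH-driven DTNB reduction monitored via TNB absorbance. Enzyme dispensed at 20 nM; compound exposure 15 min at room temperature before reaction start.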
Hits are given with their value; . = inactive; ? = inconclusive; / = no result shown; + = active, no number; [ ] = another dose, or the depositor's remark. Many of the other results were omitted from the sample, so hits are more common in it than they were. Unless noted, calls come from the whole dose curve; as a rule, active = well fitted curve in the direction sought with a large enough effect; inconclusive = small, poorly fitted or top-dose-only effect, or another doubt; inactive = no such curve, though single readings can be large; an effect the other way counts as inactive or inconclusive.

SMILES	Shiga toxin inh	CHX counter	Tb PYK inh	FBPA Giardia inh	LmPK inh	Sm TGR inh
O=C(CSc1nc2c([nH]c3ccccc32)c(=O)n1-c1ccc(F)cc1)NCC1CCCO1 (stereo not drawn)	/	/	.	/	/	.
COc1ccc(C(=O)CN2CCN(c3ccc(Cl)cc3)CC2)cc1OC	.	.	.	?	.	35µM
COc1cccc(C2=NOC(C(=O)NCc3ccccc3)C2)c1 (stereo not drawn)	.	.	.	.	.	.
Cc1ccc(NC(=O)CCC(=O)c2cccs2)cc1F	.	26.8	.	.	.	.
Cc1oc2ncnc(N3CCCCC3)c2c1C(=O)NCC1CCN(Cc2ccc(F)cc2)CC1	/	/	.	/	/	.
CCc1ccccc1NC(=O)Cn1cc(S(=O)(=O)N2CCCC2)c(S(=O)(=O)N2CCCC2)c1	/	/	.	/	/	.
CCOC(=O)C1=C(CSc2nc(C)ccc2C#N)OC(N)=C(C#N)C1c1cccc(OC)c1OC (stereo not drawn)	.	.	?	?	.	12.6µM
Cc1ccc(-c2noc(CN3CCCCC3)n2)cc1	91	49	.	.	.	.
Cc1ccc(OCC(=O)Nc2ccc(F)cc2)c([N+](=O)[O-])n1	+	56	.	.	.	.
CCOC(=O)N1CCC2(CC1)C(C#N)=C(N)Oc1n[nH]c(C)c12	.	.	.	.	.	.
CC(=O)Nc1ccc(NC(=O)CSc2nc3ccccc3o2)cc1	115	17	.	.	.	.
C=CCn1c(-c2cccn(Cc3ccccc3)c2=O)n[nH]c1=S	.	.	?	?	.	.
CCn1cc(CNC(=O)c2cc(-c3ccc(C)cc3)nc3ccc(Br)cc23)c(C)n1	/	/	.	/	/	.
Cc1ccc(F)cc1NC(=O)CCc1c(C)nn(-c2ccc(N3CCCC3)nn2)c1C	/	/	.	/	/	.
CCOc1ccc(S(=O)(=O)N(CC(=O)Nc2cccnc2)c2ccccc2)cc1	/	/	.	/	/	.
COc1cccc(N=c2oc3ccc(OC)cc3cc2-c2nc3ccccc3[nH]2)c1	94	40	.	.	.	.
O=C(Nc1ccc2c(c1)OCCO2)c1cccc2nc3ccccc3nc12	.	.	.	/	.	.
CN(C)CC/C=C1\c2ccccc2COc2ccccc21	.	.	.	.	.	14.1µM
CCOc1ccc(N2C(=O)NC(=O)/C(=C\c3ccccc3[N+](=O)[O-])C2=O)cc1	.	.	?	.	.	?
O=C(CCOc1ccccc1)Nc1ccccc1F	74	32	.	.	.	.
CCN(CC)c1ccc(C(=O)N2CCC(c3ccncc3)CC2)cc1	/	/	.	/	/	.
COc1ccc(C2C(C(=O)Nc3cccnc3)=C(C)Nc3nc(-c4ccco4)nn32)cc1 (stereo not drawn)	.	.	.	.	.	50µM
CCOc1ccc(S(=O)(=O)N/N=C2/CCCC(=O)C2)cc1	.	.	.	.	.	?
CC(=C\C(=O)O)/C(=C\c1cccc2ccccc12)C(=O)O	82.7	24.9	.	.	.	.
CN(C)c1ccc(N2C(=NC(=O)CCC3CCCC3)SC3CS(=O)(=O)CC32)cc1 (stereo not drawn)	.	.	.	.	.	.
SMILES	Shiga toxin inh	CHX counter	Tb PYK inh	FBPA Giardia inh	LmPK inh	Sm TGR inh
Cc1cc(C(=O)COC(=O)c2cc(O)c3ccccc3c2O)c(C)n1CC1CCCO1 (stereo not drawn)	.	14	?	?	.	20µM
COc1ccccc1N1CCN(C2=NS(=O)(=O)c3ccccc32)CC1	.	12	.	.	.	.
Nc1ccc(/C=C/C(=O)c2cccs2)cc1	68	40	.	.	?	.
O=C(/C=C/c1ccc2c(c1)OCO2)NCCSCc1cccc(Cl)c1	.	21.3	.	.	.	.
Cc1noc(C)c1NC(=O)Nc1ccc2c(c1)C(=O)N([C@H](C)CO)C[C@H](C)[C@@H](CN(C)C(=O)NC1CCCCC1)O2	/	/	.	/	/	/
COc1ccc(N2C=C3C(=O)C(C)(OC(=O)C4CCCC4)C(=O)C=C3C=C2c2ccsc2)cc1 (stereo not drawn)	/	/	/	?	.[11.5 µM]	/
O=C(NCC1CC1)c1ccc2c3n(nc2c1)-c1ccccc1CO3	91.9	30.4	?	.	14.1µM	.
O=C(Nc1ccc2c(c1)OCCO2)c1ccc2ccccc2n1	45	39	.	?	.	.
COc1ccc(NC(=S)N2CCC(C(O)(c3ccccc3)c3ccccc3)CC2)cc1	.	.	.	.	.	.
CCOc1ccc2nc(N3CCCCCC3)sc2c1	102	57	.	.	.	.
FC(F)(F)c1cnc(-c2cnc(-c3ccccn3)nc2)c(Cl)c1	52	.	.	.	.	.
Cc1c(Cl)cccc1-c1ccc(C(=O)Nc2ccc(F)cc2)o1	/	/	.	/	/	.
